Compounds with a hit are over-represented: about 1.8% of the library has one in this group of screens.
NALP1 yeast inh – NALP1 inflammasome inhibitors in reconstituted yeast, colorimetric, S. cerevisiae, triplicate retest; S. cerevisiae NALP1/ASC/caspase-1 growth, X-gal OD620, 72 h; inhibition, % at 10 µM; 280,000 compounds, 0.61% hits; in the data active means inhibition mostly above about 24%, no sharp cut-off; inactive means mostly below about 32%
NALP3 yeast inh – NALP3 inflammasome inhibitors in reconstituted yeast, primary screen, luminescence, uHTS | 330,000 compounds, 0.39% hits | inhibition, % at 10 µM | Yeast reconstituted NLRP3/ASC/caspase-1, beta-gal luminescence, 24 h | AID 2825, 2010;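 active means inhibition of 50% or more; inactive means inhibition below 50%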;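 further: plate controls were induced DMSO wells for no effect and uninduced yeast grown without galactose for full effect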
PolyA inh – polyadenylation inhibitors in yeast reporter cells, primary screen, luminescence, S. cerevisiae. AID 1875, 2009. S. cerevisiae SKY197-pL101 polyadenylation reporter, beta-gal luminescence; efflux-impaired pdr1/pdr3 knockout yeast; score 100 = 6 SD above DMSO. 300,000 compounds, 0.02% hits. activity score, % at 12 µM;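 active means lowest replicate activity score at least 50, where 100 means six control SD above control mean; inconclusive means lowest score under 50 but half or more replicates reach 50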;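 further: yeast exposed to compound for 9 h at 30 °C; higher score means more reporter readthrough which indicates perturbed polyadenylation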
SUMO Mot1 rescue – yeast Mot1-301 growth rescue at high temperature, primary screen, SUMOylation pathway inhibitor project, S. cerevisiae, ATP luminescence, 38.5C | S. cerevisiae Mot1-301 growth rescue; percent above DMSO median, 100 means doubled | growth rescue, % at 18.8 µM | 320,000 compounds, 1% hits | AID 2716, 2010;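 active means every valid replicate shows activation above 250% relative to neutral control wells; inactive means the rest, any valid replicate at or below 250%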;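 further: OY570 slx delta 5 strain wells were the positive control but not used for scaling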
Yeast Mot1 SUMO – growth restoration of Mot1-301 yeast on galactose, dose response, SUMO pathway inhibitor project, whole organism, S. cerevisiae, ATP luminescence, cherry-picked samples; shares compounds with SUMO Mot1 rescue; S. cerevisiae Mot1-301 galactose growth, 24 h; -100 = growth of slx-deleted rescue strain; growth activity, percent, % at 42 µM; 2,300 tested, under 10 active;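 active means Signal drops as the depositor expects, and the fitted half-maximal dose is no more than ten times the top valid tested dose; inconclusive means Poor fit, or a flat curve whose signal drops by 30% to 70%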;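 further: more negative values mean stronger growth rescue toward the control strain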
* marks the source's active call; other numbers are inactive results; ? = inconclusive; . = no result shown; + = active, no number; [ ] = remark or other dose.

SMILES | NALP1 yeast inh | NALP3 yeast inh | PolyA inh | SUMO Mot1 rescue | Yeast Mot1 SUMO
O=C(CCSc1ccccc1)NNC(=O)c1ccccc1F | . | 10.9 | -10.3 | 517.2* | -0.5
CC(=O)c1nc2ccccc2n1S(=O)(=O)c1ccc(Cl)cc1 | 1.8 | -3.3 | -5.1 | 13.7 | .
CC(=O)c1cccc(NC(=O)COC(=O)CCc2ccc(S(=O)(=O)N3CCOCC3)cc2)c1 | -8.7 | 15.9 | 16.3 | -6.1 | .
O=C(NCc1ccco1)c1ccc(F)c(S(=O)(=O)N2CCCCC2)c1 | 12.8 | 9.7 | 1.9 | -12.3 | .
Cn1c(=O)oc2cc(S(=O)(=O)N3CCC(C(=O)NCCc4ccccc4)CC3)ccc21 | . | 6.5 | -18.5 | 2.6 | .
CCOC(=O)c1[nH]c2ccc(F)cc2c1NC(=O)CCN1CCOCC1 | 33.1 | -12.0 | 23.8 | 383.0* | 0.0
CC(=O)NC(CC(C)C)C(=O)NC(CO)C(=O)NC(CCC(=O)O)C(=O)NC(C)C(=O)NC(CC(C)C)C(N)=O (stereo unspecified) | . | 18.9 | -6.1 | 782.3* | 0.4
Cc1[nH]n(-c2ccccc2)c(=O)c1C(C[N+](=O)[O-])c1ccc(Br)cc1 (stereo unspecified) | 64.6* | 36.5 | -117.8 | 524.3* | -1.1
Cc1nnc(SCC(=O)Nc2ccc(Br)cc2)n(N)c1=O | 1.0 | 10.0 | -8.0 | -9.5 | .
CCC1SC2=NC(C)=C(C(=O)OCCOC)C(c3ccc(C(=O)OC)cc3)N2C1=O (stereo unspecified) | -0.8 | 1.1 | 4.4 | 831.9* | -0.8
CC(=O)c1nn(-c2ccccc2)cc1C(=O)c1ccc(Br)cc1 | 21.0 | -8.8 | 15.0 | -20.4 | .
CCOc1ccc(-c2c(C(=O)N/N=C/c3ccncc3)nnn2-c2nonc2N)cc1 | 20.8 | -1.2 | 3.6 | 396.2* | 0.7
Cc1ccc2c(c1)N(CC(=O)NCCCN1CCN(C)CC1)C(=O)CO2 | 14.6 | 3.3 | 13.2 | 634.4* | 0.0
O=C(N/C(=C/c1ccc2c(c1)OCO2)C(=O)N1CCOCC1)c1cccs1 | 2.8 | 0.2 | 9.3 | 765.4* | -0.8
CCCCSCCCNC(=O)Nc1cccc(OC)c1 | 40.1* | 12.9 | -9.5 | 548.8* | -0.8
COc1ccc(/C=C2/SC(=O)N(NS(=O)(=O)c3ccccc3)C2=S)cc1OC | 5.6 | 1.7 | -20.6 | 375.3* | -1.6
COCCn1c(SCc2ccc(Cl)cc2)nc2c1c(=O)[nH]c(=O)n2C | . | 3.7 | -2.1 | + | -0.1
O=C(C1CCCN(S(=O)(=O)c2cnc[nH]2)C1)N1CCN(c2ccc(Cl)cc2)CC1 (stereo unspecified) | 25.6 | 4.5 | -6.3 | 531.8* | -0.7
Cc1ccc(NC(=O)Cn2cnc3cc([N+](=O)[O-])ccc3c2=O)c(Cl)c1 | -0.6 | 0.8 | 2.3 | 10.8 | .
CCC(C)c1ccc(S(=O)(=O)N2CCN(C(=O)COc3ccc4c(C)cc(=O)oc4c3)CC2)cc1 (stereo unspecified) | 19.3 | 0.8 | 13.7 | 524.1* | 0.2
COc1ccc(OC(=O)c2ccc(Cl)cc2)c(C(C)=O)c1 | 15.0 | 19.8 | -0.8 | 407.5* | 0.0
CC(=O)c1cc(C)ccc1OC(=O)c1ccco1 | 34.0 | 11.6 | 13.1 | 429.1* | 0.9
Cc1c(Cl)cccc1NC(=S)NCCCN(C)C | 27.5 | 7.6 | 15.4 | 392.6* | 0.2
Cc1ccccc1OCc1nnc(SCC(=O)N2CCc3ccccc32)n1C | 8.3 | 7.0 | -8.6 | -11.2 | .
CC(=O)NCc1c(Cl)cccc1-n1cccc1 | 4.5 | 6.4 | 5.5 | 785.2* | -0.3
SMILES | NALP1 yeast inh | NALP3 yeast inh | PolyA inh | SUMO Mot1 rescue | Yeast Mot1 SUMO
CC(=O)c1c(Nc2cccc(F)c2)oc(C)cc1=O | . | -5.9 | 6.6 | 951.5* | -0.2
COc1cc(S(=O)(=O)Nc2cccc3cn[nH]c23)c(OC)cc1C | 3.6 | 7.6 | 1.0 | -1.0 | .
O=C(NC(=S)N1CCN(c2ccc([N+](=O)[O-])cc2Cl)CC1)c1ccco1 | 25.4 | 25.0 | -10.5 | -3.4 | .
CCOCC(=O)Nc1ccccc1C(=O)OCC | 26.1 | 17.5 | -9.8 | 447.1 | .
OC(COCc1ccco1)CN1CCN(C(c2ccccc2)c2ccccc2)CC1 (stereo unspecified) | 5.1 | 18.0 | -6.0 | 352.0 | .
COc1ccc(C2=NN(C(=O)CCC(=O)O)C(c3ccc(OC)cc3)C2)cc1 (stereo unspecified) | 13.4 | 3.5 | 5.4 | 11.3 | .
CCOC(=O)Cn1c(C)c(Br)c(=O)c2cccc(C)c21 | 10.3 | 34.7 | -7.1 | + | -0.4
Cc1ccc(NC(=S)NCC2CCCO2)cc1C (stereo unspecified) | 3.7 | 6.2 | 7.5 | 14.3 | .
Cc1cc(C)cc(C(=O)NC(CC(N)=O)c2ccc(NCCN3CCOCC3)c([N+](=O)[O-])c2)c1 (stereo unspecified) | 7.7 | 4.5 | 7.6 | 644.2* | 1.1
COc1cccc2[nH]c(=O)c(-c3ccccc3)cc12 | 31.4 | 22.6 | -9.3 | 452.7* | -0.6
COc1ccc(CNC(=O)COC(=O)c2cccs2)cc1 | 10.7 | 7.0 | -10.7 | -4.2 | .
COc1ccc(NC(=O)COc2ccc(C)c(C)c2)cc1S(=O)(=O)N1CCCCC1 | . | 26.8 | 3.0 | -8.7 | .
c1cc(C2CCCCC2)ccc1Oc1nc(N2CCOCC2)nc(N2CCOCC2)n1 | 11.2 | -14.5 | -14.2 | 6.7 | .
Cc1nn2c(NCCCn3ccnc3)cc(C(C)C)nc2c1-c1ccccc1 | -4.9 | 8.9 | 9.3 | 3.0 | .
Cc1nn(CC(=O)O)c(C)c1NC(=O)c1cccs1 | 1.9 | 8.8 | -15.3 | . | .
CCCCN1C(=O)C(O)=C(C(C)=O)C1c1ccc(OC)cc1OC (stereo unspecified) | 1.9 | 21.2 | ? | 83.1 | .
C/C(N)=C(/C#N)C(=O)CSc1nnc(C)n1-c1ccccc1 | -1.3 | 0.0 | 5.0 | 8.7 | .
COc1ccccc1NC(NC(=O)c1ccco1)C(=O)c1ccccc1 (stereo unspecified) | 24.1 | 4.1 | -8.4 | 839.2* | 0.1
O=S(=O)(Cc1ccccc1)N1CCN(c2ncccn2)CC1 | 10.3 | 21.4 | -9.2 | 398.8* | -0.1
CC(=O)c1c(N)[nH]c(-c2ccccc2)nc1=S | -8.7 | 23.3 | -1.7 | 886.3* | 0.3
CCNC(=O)/C(C#N)=C/c1c(N2CCCCCC2)nc2ccccn2c1=O | 6.1 | 12.6 | -19.2 | 748.2* | -0.1
CCC(=O)N1N=C(c2c(-c3ccccc3)c3cc(Cl)ccc3[nH]c2=O)CC1c1ccco1 (stereo unspecified) | 24.8 | 11.3 | 14.1 | -0.4 | .
O=C1Nc2ccccc2/C1=C/c1ccc([N+](=O)[O-])cc1 | 5.4 | 45.3 | -2.1 | 476.9* | -0.4
COC(=O)C1=C(C)NC(=O)NC1c1ccco1 (stereo unspecified) | 16.3 | 5.2 | 6.2 | -0.5 | .
CC(=O)N=c1sccn1CC(O)c1ccccc1 (stereo unspecified) | 0.2 | 10.9 | -0.5 | 3.1 | .
Cc1cc(C)c2nc(C(F)(F)F)nc(N3CCN(C(=O)c4ccco4)CC3)c2c1 | . | 4.1 | 17.3 | -12.7 | .
CSc1cccc(NC(=S)N2CCCN(Cc3ccccc3F)C2)c1 | -20.5 | -1.1 | -13.1 | 496.1* | -0.2

Screens deposited in PubChem BioAssay by several laboratories.
